Assay results: PubChem BioAssay (Tox21)
“And” between values parts separate entries of the source, which are not always exact repeats. Equal entries are not always repeated. Results filed as inconclusive are left out. Where a call stands in place of a potency, no number is given. A structure can be active in one record and inactive in another. The source made the active and inactive calls. Unless noted, calls come from the whole dose curve; as a rule, active = well fitted curve in the direction sought with a large enough effect in the repeat runs; inconclusive = weak or mixed curves; inactive = no such curve, though single readings can be large; an effect the other way counts as inactive or inconclusive.

What was measured:
[1] = qHTS assay to identify small molecule antagonists of the thyroid receptor (TR) signaling pathway - cell viability counter screen (AID 743064); note: nearly all actives have a fitted effect of over 50% in size
Summary of the method: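 In-well cytotoxicity read by CellTiter-Fluor (30 min, 37 C) following 23.5 h exposure of GH3 cells bearing a TRE-luciferase sensor. Compounds were added alongside 1 nM (final) T3 to drive TR transactivation.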

[2] = qHTS assay to identify small molecule antagonists of the thyroid receptor (TR) signaling pathway (AID 743065); note: nearly all actives have a fitted effect of over 55% in size
Summary of the method: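 GH3.TRE-Luc rat pituitary cells (two TREs driving luciferase) were dosed with compound, then stimulated with 1 nM T3 (final) for 23.5 h at 37 C. ONE-Glo luminescence was the read-out, with CellTiter-Fluor fluorescence as the cytotoxicity counter-screen.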

[3] = tested on: thyroid hormone receptor (rat, GH3 cells); assay: qHTS assay to identify small molecule agonists of the thyroid receptor (TR) signaling pathway (AID 743066; calls by dose curve)
[4] = target: Estrogen receptor (Homo sapiens) (UniProt P03372); assay: qHTS assay to identify small molecule antagonists of the estrogen receptor alpha (ER-alpha) signaling pathway (AID 743069; active = well fitted curve in the direction sought with a large enough effect in the signal ratio in the repeat runs, not every such curve was filed as active; the % refers to the signal ratio)
Estrogen receptor (Homo sapiens), sequence (P03372 whole entry, looked up): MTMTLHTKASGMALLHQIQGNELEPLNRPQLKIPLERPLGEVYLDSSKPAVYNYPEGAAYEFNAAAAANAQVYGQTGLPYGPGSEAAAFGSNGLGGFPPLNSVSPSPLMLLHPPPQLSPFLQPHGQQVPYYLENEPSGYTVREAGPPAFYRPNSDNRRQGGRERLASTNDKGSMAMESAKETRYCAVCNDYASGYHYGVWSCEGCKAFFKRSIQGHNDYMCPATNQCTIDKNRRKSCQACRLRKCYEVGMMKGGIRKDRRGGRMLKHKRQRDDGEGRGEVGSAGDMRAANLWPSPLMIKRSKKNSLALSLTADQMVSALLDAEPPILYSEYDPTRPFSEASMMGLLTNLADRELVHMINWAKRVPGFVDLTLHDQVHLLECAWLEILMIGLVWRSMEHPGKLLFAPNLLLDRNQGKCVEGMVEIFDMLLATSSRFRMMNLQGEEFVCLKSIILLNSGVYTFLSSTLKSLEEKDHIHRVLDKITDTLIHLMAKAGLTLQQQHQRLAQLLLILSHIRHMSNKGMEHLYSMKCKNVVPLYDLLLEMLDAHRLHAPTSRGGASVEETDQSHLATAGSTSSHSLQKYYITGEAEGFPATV
Summary of the method: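 In this cell-based reporter format, GripTite HEK293 cells harbouring ER-alpha-UAS-bla were grown overnight with 2% charcoal-stripped FBS, dosed with DMSO-dissolved compounds, then challenged with 17beta-estradiol. After 18 hr at 37C, beta-lactamase activity was detected by FRET fluorescence.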

[5] = qHTS assay to identify small molecule antagonists of the estrogen receptor alpha (ER-alpha) signaling pathway - cell viability counter screen (AID 743074; calls by dose curve; note: nearly all actives have a fitted effect of over 45% in size)
[6] = target: Estrogen receptor (Homo sapiens) (UniProt P03372); assay: qHTS assay to identify small molecule agonists of the estrogen receptor alpha (ER-alpha) signaling pathway (AID 743075; calls by dose curve)
[7] = target: Estrogen receptor (Homo sapiens) (UniProt P03372); assay: qHTS assay to identify small molecule agonists of the estrogen receptor alpha (ER-alpha) signaling pathway using the BG1 cell line (AID 743079); conditions: BG1Luc4E2 cells, ERE-luciferase agonist, 22 h; activation: at 70.3 µM (top of the series) unless noted; note: nearly all actives have a fitted effect of over 20% in size; note: potency is the fitted concentration of half-maximal effect
[8] = qHTS assay to identify small molecule antagonists of the estrogen receptor alpha (ER-alpha) signaling pathway using the BG1 cell line (AID 743080; calls by dose curve;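 note: BG1 cells stimulated with 17beta-estradiol alongside compound; nearly all actives have a fitted effect of over 25% in size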)
Summary of the method: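 Seeding, 24 h rest, compound transfer from DMSO, 17beta-estradiol addition, 21.5 h incubation, CellTiter-Fluor (30 min, 37 C), then ONE-Glo (30 min, room temperature): this sequence was run on BG1-Luc-4E2 reporter cells.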

[9] = qHTS assay to identify small molecule antagonists of the estrogen receptor alpha (ER-alpha) signaling pathway using the BG1 cell line - cell viability counter screen (AID 743081);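 note: compound given together with 17beta-estradiol as the ER stimulus; nearly all actives have a fitted effect of over 45% in size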
Aromatase (Homo sapiens) = Aromatase (Homo sapiens) (UniProt P11511); assay: qHTS assay to identify aromatase inhibitors (AID 743083); note: nearly all actives have a fitted effect of over 55% in size
Aromatase (Homo sapiens), sequence (P11511 whole entry, looked up): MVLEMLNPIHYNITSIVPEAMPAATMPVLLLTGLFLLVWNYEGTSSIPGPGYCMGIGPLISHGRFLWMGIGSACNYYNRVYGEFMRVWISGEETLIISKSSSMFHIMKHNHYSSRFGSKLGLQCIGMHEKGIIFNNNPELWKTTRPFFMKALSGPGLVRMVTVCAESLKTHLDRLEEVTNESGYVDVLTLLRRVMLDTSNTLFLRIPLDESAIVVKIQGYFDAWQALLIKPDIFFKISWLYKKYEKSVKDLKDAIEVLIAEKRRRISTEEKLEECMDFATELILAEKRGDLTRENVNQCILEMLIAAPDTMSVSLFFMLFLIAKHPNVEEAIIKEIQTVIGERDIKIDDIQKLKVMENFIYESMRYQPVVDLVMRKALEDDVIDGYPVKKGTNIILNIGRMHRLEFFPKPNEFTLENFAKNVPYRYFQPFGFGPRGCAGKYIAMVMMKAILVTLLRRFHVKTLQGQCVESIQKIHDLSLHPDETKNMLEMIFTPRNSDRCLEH

| Compound | Potency [1] | Potency [2] | Potency [3] | Potency [4] | Potency [5] | Potency [6] | Potency [7] | Potency [8] | Potency [9] | Potency (Aromatase (Homo sapiens)) |
| --- | --- | --- | --- | --- | --- | --- | --- | --- | --- | --- |
| COc1ccc([C@@H]2CC(=O)c3c(O)cc(O[C@@H]4O[C@H](CO[C@@H]5O[C@@H](C)[C@H](O)[C@@H](O)[C@H]5O)[C@@H](O)[C@H](O)[C@H]4O)cc3O2)cc1OC | inactive | inactive | inactive | inactive | inactive | inactive | inactive | inactive | inactive | inactive |
| Cc1cc(C)c(O)c(C)c1 | inactive | inactive | inactive | inactive | inactive | inactive | inactive | inactive | inactive | inactive |
| COc1c(Cl)ccc(Cl)c1C(=O)O | inactive | inactive | inactive | inactive | inactive | inactive | inactive | inactive | inactive | inactive |
| N#CCC(=O)O | inactive | inactive | inactive | inactive | inactive | inactive | inactive | inactive | inactive | inactive |
| CC(O)CNCC(C)O (stereo not drawn) | inactive | inactive | inactive | inactive | inactive | inactive | inactive | inactive | inactive | inactive |
| OC[C@H]1O[C@@H](Oc2ccc(O)cc2)[C@H](O)[C@@H](O)[C@@H]1O | inactive | inactive | inactive | inactive | inactive | inactive | inactive | inactive | inactive | inactive |
| CCCCC(=O)O | inactive | inactive | inactive | inactive | inactive | inactive | inactive and 49.1 µM (active) | inactive | inactive | inactive |
| CCCCCCC(=O)O | inactive | inactive | inactive | inactive | inactive | inactive | inactive | inactive | inactive | inactive |
| CN1CCCC1=O | inactive | inactive | inactive | inactive | inactive | inactive | inactive | inactive | inactive | inactive |
| Cc1cc(C)cc(O)c1 | inactive | inactive | inactive | inactive | inactive | inactive | inactive | inactive | inactive | inactive |
| CC(C)c1ccc(C(C)C)cc1 | inactive | inactive | inactive | inactive | inactive | inactive | inactive | inactive | inactive | inactive |
| C=CC(C)(C)C | inactive | inactive | inactive | inactive | inactive | inactive | inactive | inactive | inactive | inactive |
| O=[N+]([O-])c1ccccc1C(F)(F)F | inactive | inactive | inactive | inactive | inactive | inactive | inactive | inactive | inactive | inactive |
| CC(C)=CCC/C(C)=C/C=O | inactive | inactive | inactive | inactive | inactive | inactive | inactive | inactive | inactive | inactive |
| O=Cc1ccc(CO)o1 | inactive | inactive | inactive | inactive | inactive | inactive | inactive | inactive | inactive | inactive |
| CN=C(NC#N)NCCSCc1nc[nH]c1C | inactive | inactive | inactive | inactive | inactive | inactive | inactive | inactive | inactive | inactive |
| CC/C(C)=N/O | inactive | inactive | inactive |  | inactive |  |  |  | inactive |  |
| NC(N)=S | inactive | inactive | inactive | inactive |  | inactive | inactive | inactive | inactive | inactive |
| O=C(O)Cc1c[nH]c2ccccc12 | inactive | inactive | inactive |  | inactive |  |  |  | inactive |  |
| COc1c2ccoc2cc2oc(=O)ccc12 | inactive | inactive | inactive |  | inactive | inactive | inactive | inactive | inactive | inactive |
| C=C(C)CC(C)(C)C | inactive | inactive | inactive |  | inactive |  |  |  | inactive |  |
| CCn1cc(C(=O)O)c(=O)c2cc3c(cc21)OCO3 | inactive | inactive | inactive |  | inactive |  |  |  | inactive | inactive |
| COC(=O)/C=C\C(=O)OC | inactive | inactive | inactive |  | inactive |  |  |  | inactive |  |
| COc1ccc(N)c(OC)c1 | inactive | inactive | inactive | inactive | inactive | inactive | inactive | inactive | inactive | inactive |
| CCOC(=O)c1ccc(O)cc1 | inactive | inactive | inactive | inactive | inactive | inactive | 23.7 µM (active) and 30.6 µM (active) |  | inactive | inactive |
